Hits are enriched below; roughly 4.9% of the tested compounds scored in any of these assays.
NLRP3 yeast inh – NALP3 inhibition in yeast | Yeast reconstituted NLRP3/ASC/caspase-1, beta-gal luminescence, 24 h | inhibition, % at 10 µM | actives 0.39% (n = 330,000) | AID 2825;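 active = inhibition of 50% or more; inactive = inhibition below 50%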
NALP1 inh – inhibitors of NALP1 inflammasome in yeast; S. cerevisiae NALP1/ASC/caspase-1 growth, X-gal OD620, 72 h; inhibition, % at 10 µM; actives 0.61% (n = 280,000); AID 2071; in the data active = inhibition mostly above about 24%, no sharp cut-off; inactive = mostly below about 32%
tim23-1 inh – growth inhibitors of tim23-1 mutant yeast. inhibition, % at 20 µM. S. cerevisiae tim23-1 growth, BacTiter-Glo luminescence, 24 h. actives 1.3% (n = 330,000);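 active = growth inhibition of the mutant yeast at or above 50%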;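 also: temperature-sensitive mutant grown at 25 °C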
TIM10 inh – growth inhibitors of TIM10 yeast strain; S. cerevisiae TIM10 strain growth, BacTiter-Glo luminescence, 24 h; inhibition, % at 10 µM; actives 1.4% (n = 330,000);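 active = inhibition of 40% or more at the single tested concentration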;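 also: wild-type TIM10 isogenic control strain grown at permissive 25 °C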
SKKanGAS inh – inhibitors of SKKanGAS S. pyogenes growth in kanamycin (SK-promoter or general growth effect) | BacTiter-Glo, 6 h | inhibition, % at 7.5 µM | actives 1.3% (n = 300,000);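 active = mean replicate score, as percent of positive control median, at least 50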;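 also: strain carries kanamycin resistance gene driven by streptokinase promoter and grows in 40 µg/ml kanamycin; loss of luminescence reflects streptokinase promoter inhibition or plain growth inhibition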
tim10-1 inh – tim10-1 yeast growth inhibition | S. cerevisiae tim10-1 ts strain growth, BacTiter-Glo, 24 h | inhibition, % at 20 µM | actives 2.2% (n = 330,000) | AID 463190;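 active = inhibition of at least 40%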;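 also: mutant grown at 25 °C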
NALP3 yeast conf – NALP3 inhibition confirmation in yeast | shares compounds with NLRP3 yeast inh | actives 81% (n = 1,300) | inhibition, % at 10 µM | yeast expressing human NALP3, luminescence; in the data active = inhibition above about 48%
Casp1 ASC ctr – active in yeast caspase-1-ASC counter-screen for NALP3 inhibitors; yeast expressing Caspase-1-ASC, luminescence counter screen; inhibition, % at 10 µM; actives 66% (n = 1,000); AID 488784; shares compounds with NLRP3 yeast inh
NALP3 retest – retest-confirmed inhibitor of NALP3 in yeast | yeast expressing human NALP3, luminescence read-out | shares compounds with NLRP3 yeast inh | inhibition, % at 10 µM | actives 53% (n = 1,000)
Of the large screens only hits and unclear results are named; the others gave an inactive call (follow-up assays come after a bar, where shown). Rule as the data show it, unless noted: active = inhibition above about 50%; inactive = the rest.

C=CCOc1ccc(/C=C/C(C)=N\O)cc1	NLRP3 yeast inh 59 | NALP3 yeast conf 68 | Casp1 ASC ctr 60 | NALP3 retest inactive
O=C1/C(=C\c2ccc3c(c2)OCO3)CCC/C1=C/c1ccc2c(c1)OCO2	none | NALP3 yeast conf 49 | Casp1 ASC ctr inactive | NALP3 retest inactive
CCc1ccc2nc(N3CCN(C(=O)C(C)(C)C)CC3)sc2c1	none
Cc1cc(C)c2cc3c(N)c(C(=O)N4CCc5ccccc5C4)sc3nc2c1	none
Fc1ccccc1-c1nc2ccccc2[nH]1	NLRP3 yeast inh 60 | NALP3 yeast conf 58 | Casp1 ASC ctr 54 | NALP3 retest 60
CC(=O)N/C(=C/C(C)C)c1ccccc1	none (no result: NALP1 inh, SKKanGAS inh)
Fc1ccc(C2C3=C(Nc4ncnn42)c2ccccc2OC3c2ccncc2)cc1 (stereo unspecified)	none
CC(Oc1ccccc1)C(=O)Nc1cc(Cl)ccc1-n1cncn1 (stereo unspecified)	NLRP3 yeast inh 57 (no result: NALP1 inh) | NALP3 yeast conf 59 | Casp1 ASC ctr 52 | NALP3 retest inactive
CCOC(=O)c1ccc2ncc(C(=O)OCC)c(NCCN3CCOCC3)c2c1	none (no result: NALP1 inh)
CC1=NN(C(=O)c2ccc(Br)cc2)C(O)(C(F)(F)OC(F)(F)F)C1 (stereo unspecified)	NLRP3 yeast inh 51 | NALP3 yeast conf 50
COCC1CCCCN1C(=O)c1ccc2nc(Cc3ccc(OC)c(OC)c3)oc2c1 (stereo unspecified)	none
O=S(=O)(c1ccccc1)c1cnn(-c2ccccc2)c1-c1ccc(F)cc1	none
CSc1nc2ccc(S(=O)(=O)N3CCCC3)cc2s1	NLRP3 yeast inh 85 | NALP3 yeast conf 86 | Casp1 ASC ctr 86 | NALP3 retest 80
O=C1c2ccccc2C(=O)C12OC2c1ccc(Cl)cc1 (stereo unspecified)	none | NALP3 yeast conf inactive
N#C/C(=N\Nc1ccc(Cl)cc1)C(=O)c1ccccc1	NLRP3 yeast inh 55 | NALP3 yeast conf 59 | Casp1 ASC ctr 73 | NALP3 retest 84
Cc1cc(C)c2nc(C)cc(Nc3ccc(C(=O)N4CCOCC4)cc3)c2c1	none (no result: NALP1 inh)
CCc1cc(C(=O)Nc2cc(Cl)ccc2N2CCN(C)CC2)sc1C	NLRP3 yeast inh 67 (no result: NALP1 inh) | NALP3 yeast conf 79 | Casp1 ASC ctr 77 | NALP3 retest 73
O=C1OCCN1/N=C/c1ccc([N+](=O)[O-])o1	none
Cc1noc(C)c1C(=O)Nc1nc2ccc(F)cc2s1	NLRP3 yeast inh 65 (no result: NALP1 inh, SKKanGAS inh) | NALP3 yeast conf 50 | Casp1 ASC ctr 62 | NALP3 retest 54
CC[C@]12c3[nH]c4cc(-c5ccco5)ccc4c3CCN1C(=O)[C@@H](CC(=O)NCCCOC)C[C@@H]2C(=O)N1CCN(C(=O)c2ccco2)CC1	none (no result: NLRP3 yeast inh, NALP1 inh, SKKanGAS inh)
O=C(c1c(Cl)cccc1Cl)N1CCN(c2ccccn2)CC1	none
O=C(O)c1cc(NC(=O)c2ccc(Cl)c([N+](=O)[O-])c2)cc(C(=O)O)c1	none
CCOc1cc(C=O)ccc1OCCSc1ccc(Cl)cc1	NLRP3 yeast inh 53 | NALP3 yeast conf 48 | Casp1 ASC ctr 58 | NALP3 retest inactive
COC(=O)c1ccc(NC(=O)Cc2ccccc2)cc1	none
CC(=O)N1N=C(c2ccc(Cl)cc2)OC1(C)C	NLRP3 yeast inh 71 | NALP3 yeast conf 51 | Casp1 ASC ctr 52 | NALP3 retest inactive
C(=C\n1nnc2ccccc21)/c1ccccn1	NLRP3 yeast inh 53 (no result: NALP1 inh) | NALP3 yeast conf 71 | Casp1 ASC ctr inactive
Brc1ccc2[nH]ncc2c1	NLRP3 yeast inh 53 | NALP3 yeast conf inactive | Casp1 ASC ctr 60 | NALP3 retest inactive
CCSc1nnc(SCC(=O)c2c(N)n(C)c(=O)n(C)c2=O)s1	none (no result: NALP1 inh, SKKanGAS inh)
CCOC(=O)c1ccc(NC(=O)C(C)NS(=O)(=O)c2ccc(OC)cc2)cc1 (stereo unspecified)	none
Cc1ccc(S(=O)(=O)c2ncccc2[N+](=O)[O-])cc1	NLRP3 yeast inh 58, NALP1 inh 36 | NALP3 yeast conf 69 | Casp1 ASC ctr 68 | NALP3 retest 58
Cc1cccc(OCc2nc3ccccc3n2C)c1	NLRP3 yeast inh 54 | NALP3 yeast conf 72 | Casp1 ASC ctr 55 | NALP3 retest inactive
c1ccc(CSc2nc3ncncc3[nH]2)cc1	none
Cn1c(=O)c(C(=O)NNC(=O)c2ccccc2Cl)c(O)c2ccccc21	NLRP3 yeast inh 66, SKKanGAS inh 51 | NALP3 yeast conf 80 | Casp1 ASC ctr 54 | NALP3 retest 61
O=C(COC(=O)c1cccs1)Nc1cccc(S(=O)(=O)N2CCCCC2)c1	none (no result: NALP1 inh, SKKanGAS inh)
COc1cc(CNC(C)c2ccccc2)cc(Cl)c1OCC(=O)Nc1ccccc1 (stereo unspecified)	NLRP3 yeast inh 53 | NALP3 yeast conf inactive
CC(C)N(Cc1ccccc1)S(=O)(=O)c1ccc(F)cc1	NLRP3 yeast inh 51 | NALP3 yeast conf 56 | Casp1 ASC ctr inactive | NALP3 retest inactive
CCOC(=O)/C=C/[C@H]1CC(c2ccccc2)(c2ccccc2)CO1	none (no result: NALP1 inh, SKKanGAS inh)
Cc1ccc(NC(=O)CN2CCN(CCN=CC3=C(O)CC(C)(C)CC3=O)CC2)cc1	NLRP3 yeast inh 55 | NALP3 yeast conf 58 | Casp1 ASC ctr inactive | NALP3 retest inactive
c1ccc(Cn2cnc3ccccc32)cc1	none (no result: SKKanGAS inh)
CCCCCCCCC(=O)N1CCN(c2cc3c(cc2F)c(=O)c(C(=O)O)cn3CC)CC1	NLRP3 yeast inh 57 | NALP3 yeast conf 52 | Casp1 ASC ctr inactive | NALP3 retest inactive
COc1cccc(OC)c1C(=O)Nc1nc2ccc([N+](=O)[O-])cc2s1	NLRP3 yeast inh 55 | NALP3 yeast conf 74
Cc1c(C(=O)Nc2cc(F)cc(F)c2)cnn1-c1ccccc1	NLRP3 yeast inh 71 | NALP3 yeast conf 76 | Casp1 ASC ctr 76 | NALP3 retest 70
Cc1ccc(S(=O)(=O)N(C)/N=C/c2ccc(N(C)C)cc2)cc1	NLRP3 yeast inh 51 | NALP3 yeast conf 54 | Casp1 ASC ctr inactive | NALP3 retest inactive
CCc1ccc(OCC2c3cc(OC)c(OC)cc3CCN2C(=S)NCCOC)cc1 (stereo unspecified)	none
O=C(C1CC(=O)N(c2ccccc2F)C1)N1CCOCC1 (stereo unspecified)	none (no result: NALP1 inh, SKKanGAS inh)
O=c1c2cc(Cl)ccc2nc(-c2ccc([N+](=O)[O-])cc2)n1O	NLRP3 yeast inh 65 | NALP3 yeast conf 68 | Casp1 ASC ctr inactive | NALP3 retest 58
Cc1ccc(NC(=O)CCC(=O)N2CCN(S(=O)(=O)c3ccc(C)cc3)CC2)cc1	none (no result: NALP1 inh, SKKanGAS inh)
Cc1cc(C)c2nc(SCc3ccc([N+](=O)[O-])cc3)nc(C)c2c1	none
CCNC(=S)N/N=C(\C)c1cc2ccccc2o1	none

Compound activity from PubChem.
